Measured values published in PubChem BioAssay (EPA / NIEHS).
Results filed as inconclusive are left out. Active and inactive are the calls of the source. The calls were made as follows, unless noted: active = hit-call score of the fitted dose curve at least 0.9, where 1 is the maximum; inactive = score below 0.9.

Legend:
[1] = CCTE_Shafer_MEA_dev_network_spike_duration_std: CCTE's Neural Network Formation Assay for Standard Deviation of Network Spike Duration, Shafer Lab (AID 2284052);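 also: area under curve of spike duration SD across recording days 5 to 12; hits are decreases in network spike duration SD versus DMSO vehicle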
Summary of the method: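 Rat cortical cultures, 1.5 x 10^5 cells/well, exposed continuously from plating to DIV 12 with media/compound renewal at DIV 5, 9. Spontaneous activity recorded DIV 5/7/9/12, AxIS adaptive spike detector; AUC across days; negative direction vs DMSO.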

[2] = CCTE_Shafer_MEA_dev_per_network_spike_spike_number_mean: CCTE's Neural Network Formation Assay for Mean Number of Spikes in a Network Spike, Shafer Lab (AID 2284053)
Summary of the method: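 Rat cortical primary cultures on 48-well MEA; compound from day 0, re-dosed with full media change DIV 5, 9. Recorded DIV 5, 7, 9, 12; spikes in 0.05 s window at network-spike peak ÷ total network spikes; AUC; loss vs DMSO.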

[3] = CCTE_Shafer_MEA_dev_per_network_spike_spike_percent: CCTE's Neural Network Formation Assay for Percent of Spikes in a Network Spike, Shafer Lab (AID 2284054)
Summary of the method: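 Metric: fraction of spikes falling in a 0.05 s window at network-spike peaks. Recordings were made on days 5, 7, 9 and 12 and collapsed by trapezoidal AUC. Cultures were rat cortical neurons on MEA plates, dosed continuously from plating, re-dosed at media changes.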

[4] = CCTE_Shafer_MEA_dev_LDH: CCTE's Lactate Dehydrogenase Assay for Cytotoxicity in the Neural Network Formation Assay, Shafer Lab (AID 2284068; active = hit-call score of the fitted dose curve at least 0.9, where 1 is the maximum;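 also: exposure for twelve days from plating with re-dosing on DIV 5 and 9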)
Summary of the method: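 Rat cortical primary neurons, MEA culture; dosing day 0–12, full medium plus compound exchange DIV 5, 9. Read-out: LDH enzyme activity, spectrophotometric. DMSO = negative control/baseline; signal loss → cytotoxicity.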

[5] = CCTE_Shafer_MEA_dev_AB: CCTE's Alamar Blue Assay for Cytotoxicity in the Neural Network Formation Assay, Shafer Lab (AID 2284083; active = hit-call score of the fitted dose curve at least 0.9, where 1 is the maximum;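 also: resazurin reduction fluorescence as viability of cultured neurons; twelve days of exposure from plating with re-dosing on DIV 5 and 9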)
Summary of the method: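 Rat cortical primary cultures, 1.5 x 10^5 cells/well on MEA; continuous compound exposure over 12 days of network development, re-dosed with full medium change DIV 5 and 9. Alamar Blue fluorescence; loss of signal = cytotoxicity vs DMSO baseline.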

[6] = CCTE_Shafer_MEA_acute_LDH: CCTE's Lactate Dehydrogenase Assay for Cytotoxicity in the Neural Acute Assay, Shafer Lab (AID 2284086; active = hit-call score of the fitted dose curve at least 0.9, where 1 is the maximum;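 also: active means LDH release rises above DMSO vehicle level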)
Summary of the method: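 Medium collected from MEA wells of primary rat cortical cultures (DIV 13 or 15) immediately after 40 min chemical exposure is assayed spectrophotometrically for lactate dehydrogenase activity. Endpoint fitted in positive direction versus DMSO.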

[7] = CCTE_Shafer_MEA_dev_mutual_information_norm: CCTE's Neural Network Formation Assay for Mutual Information Normalization, Shafer Lab (AID 2284091)
Summary of the method: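 Shared information across electrodes, tracked on days 5, 7, 9 and 12 of network development and collapsed as trapezoidal area under the curve. Rat cortical cultures were treated continuously from plating, with treatment renewed at feeds on DIV 5 and 9; DMSO baseline, negative-direction fit.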

[8] = CCTE_Shafer_MEA_dev_correlation_coefficient_mean: CCTE's Neural Network Formation Assay for Mean Correlation Coefficient, Shafer Lab (AID 2284093)
Summary of the method: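 Rat cortical cultures, 1.5 x 10^5 cells/well, dosed from day 0 for 12 days. Spontaneous spikes recorded DIV 5/7/9/12; electrode-pair correlation coefficients averaged, AUC taken. Fit in loss direction vs DMSO.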

[9] = CCTE_Mundy_HCI_Cortical_Synap_Neur_Matur_NeuriteSpotCountPerNeuriteLength: CCTE's Synaptogenesis and Neurite Maturation Assay in rat cortical cells for Neurite Spot Count per Neurite Length, Mundy Lab (AID 2284210)
Summary of the method: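 Synaptophysin spots per unit neurite length, measured by automated imaging of MAP2/synaptophysin/Hoechst-stained neurons. Cultures from rat cortex received chemical at DIV 7 with media change through DIV 12; glial growth arrested by AraC at DIV 5; DMSO baseline.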

[10] = CCTE_Mundy_HCI_Cortical_Synap_Neur_Matur_BPCount: CCTE's Synaptogenesis and Neurite Maturation Assay in rat cortical cells for Branch Point Count, Mundy Lab (AID 2284211)
Summary of the method: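 HCI read-out of branch points from MAP2/synaptophysin/Hoechst immunofluorescence; rat cortical cultures, AraC DIV 5, dosing DIV 7, fixed DIV 12; fit in positive direction vs DMSO baseline.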

[11] = CCTE_Mundy_HCI_Cortical_NOG_NeuriteCount: CCTE's Neurite Outgrowth Assay in rat cortical cells for Neurite Count, Mundy Lab (AID 2284212);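 also: cells fixed about two days after chemical exposure began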
Summary of the method: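 Rat cortical primary cells; compound added 2 h post-plating, 1/10 dilution of working solution. Anti-betaIII-tubulin/AF488 ICC; ArrayScan neurite count vs DMSO.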

[12] = CCTE_Mundy_HCI_Cortical_NOG_NeuriteLength: CCTE's Neurite Outgrowth Assay in rat cortical cells for Neurite Length, Mundy Lab (AID 2284213)
Summary of the method: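 First, rat primary cortical cells were plated and, 2 h later, given test chemical as a 1/10 dilution. Finally, βIII-tubulin immunostaining enabled automated imaging of neurite length.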

[13] = CCTE_Mundy_HCI_Cortical_Synap_Neur_Matur_NeuriteLength: CCTE's Synaptogenesis and Neurite Maturation Assay in rat cortical cells for Neurite Length, Mundy Lab (AID 2284214)
Summary of the method: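 Cultures of rat primary cortical cells received chemical at DIV 7 and were fixed at DIV 12, after glial arrest with AraC at DIV 5. Neurite length was measured by automated imaging of MAP2 immunofluorescence.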

[14] = CCTE_Mundy_HCI_Cortical_Synap_Neur_Matur_NeuriteSpotCountPerNeuron: CCTE's Synaptogenesis and Neurite Maturation Assay in rat cortical cells for Neurite Spot Count per Neuron Count, Mundy Lab (AID 2284215)
Summary of the method: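 Developing rat cortical neurons, with glia suppressed by AraC, are exposed to chemicals from DIV 7 to DIV 12. Automated fluorescence imaging of MAP2-labelled neurites and synaptophysin puncta yields a count per neuron, normalised against DMSO wells.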

[15] = CCTE_Mundy_HCI_Cortical_Synap_Neur_Matur_SynapseCount: CCTE's Synaptogenesis and Neurite Maturation Assay in rat cortical cells for Synapse Count, Mundy Lab (AID 2284218)
Summary of the method: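 Cells were plated, allowed 2 hr to attach, treated with AraC at DIV 5, then exposed to chemicals from DIV 7 until DIV 12. After fixation and MAP2/synaptophysin immunolabelling, synapses per neuron were quantified by automated imaging against DMSO.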

[16] = CCTE_Mundy_HCI_Cortical_Synap_Neur_Matur_NeuriteCount: CCTE's Synaptogenesis and Neurite Maturation Assay in rat cortical cells for Neurite Count, Mundy Lab (AID 2284222);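 also: exposure from day 7 to day 12 in vitro with readout at day 12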
Summary of the method: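 Primary rat cortical cells were plated, treated with AraC at DIV 5, then exposed to chemicals from DIV 7 through DIV 12. After fixation and immunostaining for MAP2 and synaptophysin, imaging quantified neurites, with DMSO as the negative control.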

[17] = CCTE_Mundy_HCI_Cortical_Synap_Neur_Matur_CellBodySpotCount: CCTE's Synaptogenesis and Neurite Maturation Assay in rat cortical cells for Cell Body Spot Count, Mundy Lab (AID 2284223)
Summary of the method: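 Chemicals were applied to AraC-treated rat primary cortical cells at DIV 7 and measured at DIV 12. Fixed cells were labelled for MAP2, synaptophysin and nuclei, and high-content imaging gave cell body synaptophysin spot counts per neuron relative to DMSO.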

[18] = CCTE_Mundy_HCI_Cortical_NOG_BPCount: CCTE's Neurite Outgrowth Assay in rat cortical cells for Branch Point Count, Mundy Lab (AID 2284237)
Summary of the method: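 Measured 50.33 h after dosing, this morphology endpoint uses rat primary cortical cultures labelled for betaIII-tubulin. Branch points are quantified by high-content imaging, with DMSO as negative control and baseline.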

[19] = CCTE_Mundy_HCI_hNP1_Casp3_7: CCTE's Caspase-Glo 3/7 Assay in human neuroprogenitor cells for Apoptosis, Mundy Lab (AID 2284240)
Summary of the method: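 Apoptosis is scored by activated caspase-3/7 luminescence in WA09-derived neural progenitor cells, measured 26.5 h after chemical dosing. Values represent gain of signal relative to DMSO vehicle.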

[20] = CCTE_Mundy_HCI_hNP1_CellTiter: CCTE's Cell Titer-Glo 2 Assay in human neuroprogenitor cells for Viability, Mundy Lab (AID 2284241; active = hit-call score of the fitted dose curve at least 0.9, where 1 is the maximum)
Summary of the method: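 Human neural progenitor cells (hNP1, WA09-derived) were plated on poly-L-ornithine/laminin and grown 40 to 44 hours at 37 °C, 5% CO2 before chemical addition. Twenty-four hours later, ATP was measured by CellTiter-Glo luminescence; loss of signal versus DMSO indicates reduced viability.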

[21] = CCTE_Mundy_HCI_Cortical_Synap_Neur_Matur_NeuronCount: CCTE's Synaptogenesis and Neurite Maturation Assay in rat cortical cells for Neuron Count, Mundy Lab (AID 2284242; active = hit-call score of the fitted dose curve at least 0.9, where 1 is the maximum)
Summary of the method: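 Cortical cells from rat are plated, treated with AraC at DIV 5, and exposed to test chemicals with a media change at DIV 7. At DIV 12 they are fixed and immunostained (MAP2, synaptophysin), and imaged neuron counts are compared against DMSO controls.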

[22] = CCTE_Mundy_HCI_iCellGluta_NOG_NeuriteLength: CCTE's Neurite Outgrowth Assay in iCellGluta cells for Neurite Length, Mundy Lab (AID 2284318; active = hit-call score of the fitted dose curve at least 0.9, where 1 is the maximum)
Summary of the method: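 Automated high-content imaging of betaIII-tubulin (Alexa Fluor-488) and Hoechst-stained cells gave neurite length, normalized to the DMSO baseline.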

[23] = CCTE_Mundy_HCI_iCellGluta_NOG_NeuronCount: CCTE's Neurite Outgrowth Assay in iCellGluta cells for Neuron Count, Mundy Lab (AID 2284340; active = hit-call score of the fitted dose curve at least 0.9, where 1 is the maximum;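 also: cells fixed about 48 h after compound addition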)
Summary of the method: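 Neuron count read by automated high-content imaging of Hoechst 33342 and betaIII-tubulin/Alexa Fluor-488 labelling in human iPSC glutamatergic neurons. Activity fitted relative to DMSO.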

[24] = CCTE_Mundy_HCI_iCellGluta_NOG_NeuriteCount: CCTE's Neurite Outgrowth Assay in iCellGluta cells for Neurite Count, Mundy Lab (AID 2284342; active = hit-call score of the fitted dose curve at least 0.9, where 1 is the maximum;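 also: chemical exposure about 48 hours starting 2 hours after plating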)

Measured: outcome

C#CCN(C)[C@H](C)Cc1ccccc1
inactive: all assays above
